Bioassay records from PubChem BioAssay.
IDE cell activ: IDE (human) activation, cell-based; HEK cells, FAbeta-B cleavage, fluorescence polarization; 0% vehicle, 100% cell-free pure enzyme wells; P14735; activation, % at 5.96 µM; AID 493087; 340,000 compounds, 0.073% hits;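 active = activation above the mean of all tested compounds plus 3 SD, set per screening campaign, cut at about 17% in these data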
IDE inh: inhibitors of human insulin-degrading enzyme in cells | P14735 | HEK cells, FAbetaB cleavage, fluorescence polarization | inhibition, % at 5.59 µM | 320,000 compounds, 0.41% hits | AID 434962;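 active = percent inhibition above the average of all tested compounds plus 3 SD, set per screening campaign, cut at about 16% in these data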;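 also: IDE supplied by intact live HEK cells; FP after avidin binding of uncleaved biotin substrate so inhibition keeps polarization high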
TPT1 inh: blocks Candida albicans tRNA 2'-phosphotransferase; recombinant caTPT1, FP RNA substrate dephosphorylation; inhibition, % at 5 µM; 300,000 compounds, 0.81% hits; AID 1962;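 active = inhibition above the mean of all tested compounds plus 3 SD, set per screening campaign, cut at about 24% in these data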
CRFBP-R2 agonist: CRF-BP/CRF-R2 complex agonism; HEK293 CRF-R2/CRF-BP, calcium dye fluorescence (FLIPR); percent of saturating CRF peptide response; activation, % at 13.2 µM; 350,000 compounds, 0.46% hits;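 active = activation of at least 50%, plus an integration ratio under a set limit after plate pattern correction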
HNF4A DNA FP: change in binding of human HNF4 alpha to DNA; activity change, % at 10 µM; AID 1224865; HNF4a-FITC DNA binding, fluorescence polarization, 1 h; 360,000 compounds, 0.3% hits; P41235; in the data active = activity change above about 30%, passing the limit was not always enough
Target sequence (P41235 whole entry, looked up): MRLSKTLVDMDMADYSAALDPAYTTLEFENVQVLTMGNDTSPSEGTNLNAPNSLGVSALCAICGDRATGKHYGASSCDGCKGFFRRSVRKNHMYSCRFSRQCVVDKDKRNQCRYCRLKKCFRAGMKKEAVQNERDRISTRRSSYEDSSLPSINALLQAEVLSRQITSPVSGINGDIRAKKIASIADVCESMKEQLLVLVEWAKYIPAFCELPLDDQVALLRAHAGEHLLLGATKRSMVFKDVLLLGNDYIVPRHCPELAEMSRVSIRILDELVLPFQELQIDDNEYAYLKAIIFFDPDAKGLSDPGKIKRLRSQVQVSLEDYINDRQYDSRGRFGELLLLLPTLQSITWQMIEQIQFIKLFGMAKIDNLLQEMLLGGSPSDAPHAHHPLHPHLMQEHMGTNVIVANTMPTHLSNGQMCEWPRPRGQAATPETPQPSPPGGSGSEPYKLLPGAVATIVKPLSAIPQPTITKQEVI
TPT1 inh confirm: confirmation of Candida albicans TPT1 inhibitors | shares compounds with TPT1 inh | recombinant caTPT1, fluorescence polarization, RNase T1 coupled | inhibition, % at 5 µM | 2,400 compounds, 74% hits | AID 2149;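 active = inhibition above the primary screen limit, the mean inhibition of all tested compounds plus 3 SD, cut at about 25% in these data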
RNase T1 inh: blocks Aspergillus oryzae RNase T1, a TPT1 counter-screen; shares compounds with TPT1 inh; RNase T1 cleavage, fluorescence polarization, 1536-well; inhibition, % at 5 µM; 2,400 compounds, 83% hits; AID 2153;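 active = inhibition above the solvent-only control well mean plus 3 SD, limit set per screening run, cut at about 23% in these data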;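 also: inhibitors block cleavage so intact labeled substrate keeps polarization high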
Target sequence (P00651 whole entry, looked up): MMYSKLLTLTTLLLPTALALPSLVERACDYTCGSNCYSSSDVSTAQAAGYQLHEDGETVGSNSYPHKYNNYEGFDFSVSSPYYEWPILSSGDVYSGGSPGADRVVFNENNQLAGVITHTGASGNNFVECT
Of the large screens only hits and unclear results are named; the others gave an inactive call (follow-up assays come after a bar, where shown). Only some compounds are listed: those with a hit (about 1.4% of all), similar ones and a draw of the others.

O=C(NCP(=O)(Oc1ccccc1)Oc1ccccc1)OCc1ccccc1	none (no result: IDE cell activ, IDE inh, TPT1 inh, CRFBP-R2 agonist)
COc1ccc(CN2C(=O)NC(=O)/C(=C/c3ccc([N+](=O)[O-])s3)C2=O)cc1	TPT1 inh 27.0 | TPT1 inh confirm 55.9 | RNase T1 inh 72.0
CCN(CC)c1ccc(N=Cc2c(O)n(-c3ccccc3C)c(=O)[nH]c2=O)cc1	TPT1 inh 68.8 | TPT1 inh confirm 72.3 | RNase T1 inh 83.8
CCC1CN1P1(=O)OCC(C)([N+](=O)[O-])CO1 (stereo not drawn)	none (no result: IDE inh, TPT1 inh)
COC(=O)C1=C(c2ccc(OCc3ccccc3)c(F)c2)C[C@@H]2CC[C@H]1N2C	none (no result: IDE cell activ, IDE inh, TPT1 inh)
CCN(CC)c1ccc(N=Cc2c(O)n(-c3ccccc3)c(=O)[nH]c2=O)cc1	TPT1 inh 39.4 | TPT1 inh confirm 59.3 | RNase T1 inh 71.2
c1ccc2c(c1)CNCc1cnnn1-2	none (no result: IDE inh, TPT1 inh)
O=C1NC(=O)N(c2ccc(F)cc2)C(=O)/C1=C/c1ccc(N2CCOCC2)cc1	none
COc1cc(OC)c(OC)cc1/C=C1\C(=O)NC(=O)N(Cc2ccccc2)C1=O	none
COc1cc(OC)c(OC)cc1/C=C1/C(=O)NC(=O)N(Cc2ccccc2)C1=O	TPT1 inh 26.3 | TPT1 inh confirm 29.8 | RNase T1 inh 41.5
CN(C)c1ccc(/C=C2\C(=O)NC(=O)N(CCc3ccc(F)cc3)C2=O)cc1	TPT1 inh 29.6 | TPT1 inh confirm 66.8 | RNase T1 inh 86.5
CC(C)c1ccc(N2C(=O)NC(=O)/C(=C\C=C\c3ccco3)C2=O)cc1	TPT1 inh 130.4 (no result: IDE cell activ, HNF4A DNA FP) | TPT1 inh confirm 109.9 | RNase T1 inh 105.9
O=C1NC(=O)N(Cc2ccccc2)C(=O)/C1=C/c1cnn(-c2ccccc2)c1	none (no result: IDE cell activ, CRFBP-R2 agonist, HNF4A DNA FP)
O=S(=O)(c1cc(Cl)cc(Cl)c1)N1Cc2cc(N3CCOCC3)ccc2-n2nncc2C1	none (no result: IDE cell activ, IDE inh, TPT1 inh, CRFBP-R2 agonist)
O=C1NCN(c2ccccc2)C12CCN(C(c1ccccc1OC(F)(F)F)c1nnnn1C1CCCC1)CC2 (stereo not drawn)	none (no result: IDE cell activ, IDE inh, TPT1 inh, CRFBP-R2 agonist)
COCCN1C(=O)NC(=O)/C(=C\c2ccc(F)cc2)C1=O	none
Cc1ccccc1-n1c(O)c(C=Nc2ccc3c(c2)OCO3)c(=O)[nH]c1=O	none
O=C(N/N=C/c1c(O)n(CCc2ccccc2)c(=O)[nH]c1=O)c1ccccc1O	TPT1 inh 38.4 | TPT1 inh confirm 43.0 | RNase T1 inh 55.7
Cc1cc(C)cc(N2C(=O)/C(=C\c3ccc(N4CCN(C)CC4)o3)C(=O)NC2=S)c1	TPT1 inh 140.2, CRFBP-R2 agonist 57.4 (no result: IDE cell activ) | TPT1 inh confirm 151.2 | RNase T1 inh 141.4
O=C1NC(=O)N(CCc2ccc(F)cc2)C(=O)/C1=C/c1ccco1	TPT1 inh 60.5 | TPT1 inh confirm inactive | RNase T1 inh inactive
COC1=CC(=O)OC(CCc2ccc3c(c2)OCO3)C1 (stereo not drawn)	none (no result: IDE inh, TPT1 inh)
Cc1[nH]nc2ccc(-c3cncc(OC[C@@H](N)Cc4c[nH]c5ccccc45)c3)cc12	none (no result: IDE inh, TPT1 inh)
Cc1cc(Br)ccc1N1C(=O)CC(=O)NC1=O	TPT1 inh 24.2 | TPT1 inh confirm inactive | RNase T1 inh inactive
Cc1cc(C=C2C(=O)N(C)C(=S)N(C)C2=O)c(C)n1-c1ccncc1	none (no result: IDE cell activ)
O=C(N/N=C/c1c(O)n(Cc2ccccc2)c(=O)[nH]c1=O)c1ccccc1O	none
O=C1NC(=O)N(c2ccc3c(c2)OCO3)C(=O)/C1=C/c1ccc(N2CCCCC2)o1	TPT1 inh 132.3 | TPT1 inh confirm 145.7 | RNase T1 inh 141.8
O=C1NC(=O)N(Cc2ccc(F)cc2)C(=O)/C1=C\c1ccc(N2CCCC2)cc1	TPT1 inh 82.2 | TPT1 inh confirm 103.5 | RNase T1 inh 116.6
Cc1ccc(/C=C2/C(=O)NC(=O)N(CCc3ccc(F)cc3)C2=O)o1	TPT1 inh 27.4 | TPT1 inh confirm inactive | RNase T1 inh inactive
O=C1CC(=O)N(c2ccc(Cl)cc2Cl)C(=O)N1	TPT1 inh 37.3 | TPT1 inh confirm inactive | RNase T1 inh 24.8
O=C1CC(=O)N(c2cccc(Br)c2)C(=O)N1	none
CC12CC(O)C3C(CCC4=CC(=O)CCC43C)C1CCC2=O (stereo not drawn)	none (no result: IDE inh, TPT1 inh)
CCOc1ccc(-n2c(O)c(C=Nc3ccc(N(CC)CC)cc3)c(=O)[nH]c2=O)cc1	TPT1 inh 30.9, CRFBP-R2 agonist 101.7 | TPT1 inh confirm 41.9 | RNase T1 inh 55.6
O=C1NC(=O)C(=Cc2ccc(N3CCOCC3)o2)C(=O)N1	TPT1 inh 180.1 | TPT1 inh confirm 146.1 | RNase T1 inh 144.1
CC(C)c1ccc(N2C(=O)NC(=O)/C(=C\c3cnc(-c4ccccc4)nc3)C2=O)cc1	none
COc1cc(/C=C/C(=O)c2c(O)n(CCc3ccccc3)c(=O)[nH]c2=O)ccc1O	TPT1 inh 62.8 | TPT1 inh confirm 69.2 | RNase T1 inh 89.3
O=C1c2ccccc2-n2nnc(-c3ccccc3)c2C2c3cc(Br)ccc3CCN12 (stereo not drawn)	none (no result: IDE cell activ, IDE inh, TPT1 inh, CRFBP-R2 agonist)
Cc1cc(C)c(Cn2c(C(=O)O)c(C=O)c3ccccc32)c(C)c1	TPT1 inh 52.9 | TPT1 inh confirm 118.0 | RNase T1 inh 119.6
CCOc1ccccc1-n1c(O)c(C=Nc2ccc(N(CC)CC)cc2)c(=O)[nH]c1=O	TPT1 inh 81.3 | TPT1 inh confirm 75.2 | RNase T1 inh 89.3
O=C(O)C1(Br)CC12c1ccccc1-c1ccccc12 (stereo not drawn)	none (no result: IDE inh, TPT1 inh)
O=C1NC(=O)N(Cc2ccccc2)C(=O)/C1=C/C=C/c1ccco1	TPT1 inh 75.5, HNF4A DNA FP 41.8 | TPT1 inh confirm 50.1 | RNase T1 inh 67.8
O=C1CC(=O)N(c2ccccc2F)C(=O)N1	none
COc1ccc(CN2C(=O)NC(=O)/C(=C\c3ccco3)C2=O)cc1	TPT1 inh 79.9 | TPT1 inh confirm 32.9 | RNase T1 inh 47.1
CC(=O)C1CCC2C3CCC4CC(O)CCC4(C)C3C(=O)CC12C (stereo not drawn)	none (no result: IDE inh, TPT1 inh)
O=C(/C=C/c1ccccc1)c1c(O)n(CCc2ccccc2)c(=O)[nH]c1=O	none
Cn1cc(C(=O)NCc2ccccc2)c2ccccc21	TPT1 inh 38.8 | TPT1 inh confirm inactive | RNase T1 inh inactive
Cn1cc(C(=O)NC2CC2)c2ccccc21	none
O=Cc1c(C(=O)O)n(Cc2ccccc2Cl)c2ccccc12	none
Cc1ccnc(-n2c(C)cc(C=C3C(=O)N(C)C(=S)N(C)C3=O)c2C)c1	TPT1 inh 52.0 | TPT1 inh confirm inactive | RNase T1 inh 33.2
O=S(=O)(c1ccc(Cl)cc1)N1Cc2cc(Br)ccc2-n2nncc2C1	none (no result: IDE cell activ, IDE inh, TPT1 inh, CRFBP-R2 agonist)
CN1C(=O)/C(=C/c2cccn2-c2ccc3ccccc3c2)C(=O)NC1=S	TPT1 inh 38.0 | TPT1 inh confirm inactive | RNase T1 inh inactive
NS(=O)(=O)c1ccc(N=Cc2c(O)n(-c3ccccc3)c(=O)[nH]c2=O)cc1	none (no result: IDE cell activ)
S=C(NCCc1ccccc1)N1Cc2ccc(Br)cc2-n2nncc2C1	none (no result: IDE cell activ, IDE inh, TPT1 inh, CRFBP-R2 agonist)
